# Rows were chosen to be rich in hits. Some 3% of all compounds tested hit in one or more screens of this group.
# MITF act: activators of MITF-driven TRPM1 promoter reporter, primary screen, cell-based, SK-MEL-5, luciferase, single point. SK-MEL-5 TRPM1-promoter luciferase, 24 h; % of positive control, neutral wells = 0. activation, % at 12.5 µM. 300,000 compounds, 0.75% hits. AID 588334, 2011;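 active = mean activation of at least 80% with every replicate also reaching 80%; inconclusive = mean reaches 80% but some replicate falls short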;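 also: 0% = neutral control wells and 100% = parthenolide positive control wells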
# TWEAK Fn14 block: inhibitors of TWEAK-Fn14 signaling, primary screen, luciferase reporter cells, uHTS | TWEAK-stimulated Fn14 reporter cells, luciferase luminescence, 8 h | inhibition, % at 10 µM | 360,000 compounds, 2% hits | AID 1159606, 2016; in the data active = inhibition above about 50%
# LMP1 NFkB inh: EBV LMP1-driven NF-kappaB luciferase reporter inhibitors, primary screen, cell-based, luminescence, single point. LMP1-induced NF-kappaB luciferase reporter cells. inhibition, % at 12.5 µM. 350,000 compounds, 0.69% hits. AID 504558, 2011; in the data active = inhibition above about 41%; inconclusive = no clear call, values can overlap the other calls;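 also: 0% = neutral control wells and 100% = reference inhibitor control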
# TROY NFkB inh: inhibitors of TROY-driven NF-kB signaling, primary screen, Q293 LMP1-TROYcd cells, NF-kB luciferase, uHTS; Q293 LMP1-TROYcd NF-kB luciferase reporter, 4 h; inhibition, % at 10 µM; 360,000 compounds, 0.98% hits; AID 1347056, 2019;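 active = compounds whose plate-normalised and pattern-corrected inhibition of the luciferase reporter signal at the single screening dose is 50% or more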
# TRPM1 prom inh: inhibitors of MITF-dependent TRPM1 promoter reporter, primary screen, cell-based, SK-MEL-5, single point, luciferase. SK-MEL-5 TRPM1 promoter luciferase, 24 h. inhibition, % at 12.5 µM. 330,000 compounds, 0.83% hits. AID 488899, 2010;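 active = mean inhibition across replicates of 60% or more, whatever share of single replicates reaches that level; inconclusive = some that reach 60%, reason not given; inactive = mean inhibition across replicates below 60%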
# LGR2 inh: inhibitors of bursicon-induced LGR2 CRE-luciferase signal, primary screen, cell-based, HEK293, CRE-luciferase reporter, bursicon stimulation; bursicon-stimulated, 4 h; 380,000 compounds, 0.35% hits; inhibition, % at 9.99 µM;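 active = drop in luminescence signal, shown as inhibition above about 50% in the replicate tests, limit read from the data, passing the limit was not always enough; inconclusive = probably only some replicates passing the limit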;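 also: agonist challenge used bursicon conditioned medium at about half maximal strength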
# Numbers without * were called inactive; ? = inconclusive; / = no result given.
SMILES,MITF act,TWEAK Fn14 block,LMP1 NFkB inh,TROY NFkB inh,TRPM1 prom inh,LGR2 inh
Cc1ccccc1-c1ccccc1[C@@H]1[C@H](C#N)N(C(=O)c2cccc(F)c2)[C@H]1CO,/,/,/,/,/,11.1
O=C(Cn1c(=O)c2cccn2c2cccnc21)N1CCN(c2ccccc2F)CC1,-5.5,-11.4,71.3*,2.4,5.0,-5.3
C[C@@H]1CN([C@H](C)CO)C(=O)c2cc(NC(=O)Nc3cccc4ccccc34)ccc2O[C@@H](C)CCCCO[C@@H]1CN(C)CC1CCCCC1,/,/,/,/,/,-3.9
COCC(=O)N1C[C@H](C)[C@H](OC)CN(C)C(=O)c2ccc(NC(=O)c3ccc(OC)cc3)cc2OC[C@@H]1C,/,/,/,/,/,-9.0
O=c1[nH]c(-c2ccc(-c3cccc(Cl)c3)o2)nc2ccccc12,104.1*,-39.6,-47.2,-73.9,-98.0,-91.3
Cc1ccc2c(Cl)cc(Cl)c(OCC(=O)Nc3cc(S(=O)(=O)N(C)C)ccc3C)c2n1,-5.3,79.9*,11.9,38.1,6.8,7.6
C[C@@H]1CN([C@@H](C)CO)C(=O)c2cc(NC(=O)CCC(F)(F)F)ccc2O[C@@H](C)CCCCO[C@H]1CN(C)C(=O)Nc1ccc(C(F)(F)F)cc1,/,/,/,/,/,15.8
CCCC#Cc1cnc2c(c1)C(=O)N([C@H](C)CO)C[C@@H](C)[C@@H](CN(C)C(=O)NC1CCCC1)O2,/,/,/,/,/,-6.6
CN1C(=O)c2cc(NC(=O)c3cnccn3)ccc2OC[C@H]2O[C@H](CC(=O)NCC3CC3)CC[C@H]21,/,/,/,/,/,-8.4
Cc1cc(N=Cc2c(O)ccc3cc(Br)ccc23)no1,-13.7,41.2,55.6*,49.1,12.7,16.6
CO[C@@H]1CN(C)C(=O)c2ccc(NC(=O)C3CC3)cc2OC[C@H](C)N(CCc2ccccc2)C[C@@H]1C,/,/,/,/,/,4.4
O=C(Nc1sc2c(c1C(=O)O)CCC2)c1ccccc1,7.1,35.6,-1.8,-34.2,-10.4,/
c1ccc2nc(-c3ccc(N4CCOCC4)cc3)ccc2c1,/,89.7*,66.2*,53.4*,54.3,/
COc1cccc(S(=O)(=O)N(C)C[C@H]2Oc3ncc(-c4cccc(C(=O)N(C)C)c4)cc3C(=O)N([C@H](C)CO)C[C@@H]2C)c1,/,/,/,/,/,17.9
COc1ccc(C)cc1Nc1n[n+](-c2ccccc2)c(-c2cc(OC)c(OC)cc2Br)s1,-9.3,-1.0,4.6,10.1,9.6,-0.8
CC(=O)n1cc(N(C(=O)CCl)c2ccc(C)cc2)c2ccccc21,/,56.0*,-12.8,-29.5,73.5*,-4.0
N#C/C(=C/c1ccc(C(=O)O)cc1)C(=O)Nc1ccccc1,8.4,-10.7,4.2,2.2,-10.6,5.0
CC1CCCN(c2ncnc3c2cnn3-c2ccc(Cl)cc2)C1 (centres undefined),-90.5,103.7*,60.4*,88.6*,92.1*,97.1*
CC(=O)c1c(C(C)=O)c(C)n(-c2cccc([N+](=O)[O-])c2)c1C,11.8,2.8,-0.5,-17.9,-9.6,10.5
COc1cc(/C=N/NC(=O)COc2cc(C)cc(C)c2)ccc1OS(=O)(=O)c1ccc(C)cc1,-13.9,61.5*,0.7,42.5,19.0,18.2
CCCN(C)C[C@H]1Oc2cc(-c3cncnc3)ccc2S(=O)(=O)N([C@H](C)CO)C[C@H]1C,/,/,/,/,/,11.2
CN1C2CCC1/C(=C\c1ccccc1)C(=O)/C2=C\c1ccccc1,-30.4,56.4*,-63.0,-6.9,35.2,/
OC(c1cc(-c2ccc(C(F)(F)F)cc2)nc(C(F)(F)F)c1)C1CCCCN1 (centres undefined),-98.2,-3.2,-11.7,31.7,100.0*,1.5
CO[C@@H]1CN(C)C(=O)c2ccc(NC(=O)c3cnccn3)cc2OC[C@H](C)N(C)C[C@@H]1C,/,/,/,/,/,-11.9
Cc1oc(-c2ccc3c(c2)OCCO3)cc1C(=O)NCC(=O)O,16.3,19.4,-46.1,2.0,-15.4,-67.2
SMILES,MITF act,TWEAK Fn14 block,LMP1 NFkB inh,TROY NFkB inh,TRPM1 prom inh,LGR2 inh
COc1cc2c(cc1OC)C(SC)=NC1(CCCC1)C2,-84.7,12.0,3.0,-9.8,87.3*,8.4
CC(C)NC(=O)N[C@H]1CC[C@@H](CC(=O)N2CCCCC2)O[C@@H]1CO,/,/,/,/,/,25.0
COc1ccc(S(=O)(=O)N2C[C@H](O)COC[C@H]3O[C@@H](CC(=O)NCc4ccc(Cl)c(Cl)c4)CC[C@@H]32)cc1,/,/,/,/,/,-1.5
Cc1cc(NC2CCCC2)n2ncc(-c3ccccc3)c2n1,17.5,89.8*,9.0,80.6*,-24.5,63.2*
Cc1nn(-c2nc3ccccc3[nH]2)c(=O)c2ccccc12,-95.8,105.4*,81.3*,91.6*,96.1*,103.1*
CC(C)C(=O)Nc1ccc2c(c1)C(=O)N(C)[C@H]1CC[C@@H](CC(=O)NCCCN(C)C)O[C@H]1CO2,/,/,/,/,/,21.1
CCNC(=O)C[C@@H]1C=C[C@H](NS(=O)(=O)c2ccc(F)cc2)[C@H](CO)O1,/,/,/,/,/,4.4
COc1ccc2c3c(n(C)c2c1)[C@H](CO)NCC31CCN(S(=O)(=O)c2ccc(C)cc2)CC1,/,/,/,/,/,2.1
CN(C)c1ccc(CC(=O)c2nc3ccccc3s2)cc1,14.3,78.0*,-10.0,75.7*,-7.5,/
O=C(Oc1ccc2ccccc2c1Br)N1CCCCCC1,37.4,64.5*,-37.0,66.5*,-42.2,/
Cc1ccc(CNC(=S)Nc2ccc3c(c2)c(=O)n(C)n3Cc2cccc(C(F)(F)F)c2)cc1,/,57.0*,/,60.9*,/,11.3
Cc1ccc(Nc2c(-c3ccccn3)nc3ccc(C)cn23)cc1,-69.6,3.2,27.8,15.8,69.9*,33.5
Cc1ccc(-c2cnc3c(c2)C(=O)N([C@@H](C)CO)C[C@H](C)[C@@H](CN(C)C(=O)c2cccnc2)O3)cc1,/,/,/,/,/,-3.6
CC1CCN(c2oc(-c3ccccc3Cl)nc2C#N)CC1,93.6*,-5.3,-35.5,-31.8,-78.5,/
CC1=NN(C(C#N)c2c(C)nn(Cc3ccccc3)c2C)C(C)(C)C1 (centres undefined),1.0,-3.8,57.4*,-6.5,1.7,5.1
COc1ccc(-c2cc(C(=O)Nc3c(C)n(C)n(-c4ccccc4)c3=O)c3ccccc3n2)cc1,3.0,7.6,0.5,-2.1,-5.3,6.8
Nn1c(Cc2ccccc2)nc2ccccc2c1=O,-12.4,17.2,4.0,4.9,11.3,2.2
O=C(COc1ccc(Cl)cc1Cl)Nc1ccccn1,-80.2,107.8*,64.3*,88.8*,80.2*,100.1*
O=C1/C(=C/N(C(=O)c2ccco2)c2ccc(Br)cc2)Sc2ccccc21,37.6,86.8*,-12.0,65.1*,-29.5,/
CN(C(=O)C=Cc1ccco1)c1ccccc1,0.7,8.1,-10.2,-3.0,1.1,-4.1
COc1ccc(-c2ccc(-c3noc(C)n3)c(OC)n2)cc1,90.9*,-34.1,-12.5,-45.9,-82.0,/
N/C(=N\S(=O)(=O)c1cc(C(F)(F)F)cc(C(F)(F)F)c1)c1ccc(Cl)cc1,/,17.4,8.3,59.5*,11.7,43.2

# Screens deposited in PubChem BioAssay by several laboratories.
